Compounds without any hit were thinned out: in the full panel of roughly 83,000, 20% have a hit.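 Cells were grown in 96-well plates and exposed to the test compound at a single concentration for 48 hours; results are reported as percent growth, with values below 10 considered active.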 A number with no mark means an inactive call. Calls of active or inactive are those of the source.
Experiments:
Experiment in all cases: NCI-60 one-dose screen, 48 h (100 = growth as untreated, 0 = no growth, -100 = all killed)
Conditions in all cases: 10 µM unless noted
T-47D breast = tested on: T-47D breast
BT-549 breast = tested on: BT-549 breast
MDA-MB-435 melanoma = tested on: MDA-MB-435 melanoma
SW-620 colon = tested on: SW-620 colon
MCF7 breast = tested on: MCF7 breast
HCT-116 colon = tested on: HCT-116 colon
HCC-2998 colon = tested on: HCC-2998 colon
KM12 colon = tested on: KM12 colon

| Structure (SMILES) | growth (T-47D breast) | growth (BT-549 breast) | growth (MDA-MB-435 melanoma) | growth (SW-620 colon) | growth (MCF7 breast) | growth (HCT-116 colon) | growth (HCC-2998 colon) | growth (KM12 colon) |
| --- | --- | --- | --- | --- | --- | --- | --- | --- |
| COc1ccc(/C=C2\CCCC3=C2N=C2SC=NN2C3c2ccc(OC)c(OC)c2)cc1OC (configuration not stated) | 52.5% | 38.5% | 18.2% | 29.7% | 22.6% | 8.93% (active) | 57.1% | 28.2% |
| Nc1nc2c(c3cnccc13)C(c1cccc(Br)c1)Cc1cnccc1-2 (configuration not stated) | 43.9% | -15.6% (active) | -37.2% (active) | 25.9% | 11.5% | 3.93% (active) | 34.8% | 13.2% |
| CC([C@H]1CC=C2C3CCC4=C[C@@H](N(C)C)CC[C@]4(C)C3CC[C@@]21C)N(C)C (some centres not stated) | 29.1% | 90.5% | -67.5% (active) | 9.89% (active) | 34.9% | -57% (active) | 49.6% | 30.6% |
| O=C(O)c1ccc(Br)nc1 | 99.1% | 106% | 103% | 97.1% | 93.8% | 98% | 104% | 107% |
| COc1ccc(-c2nc(SCC(C)C)nc(Nc3ccc([N+](=O)[O-])cc3)c2C#N)cc1 | 92.6% | 104% | 101% | 84.8% | 90.2% | 60.1% | 107% | 99.9% |
| CC(C)OCC1CO1 (configuration not stated) | 104% | 106% | 102% | 96.4% | 99.6% | 100% | 120% | 98.3% |
| CCCCCCCCCCCCCCCCNC(=S)N/N=C/c1ccc(OC)cc1 | 103% | 104% | 107% | 107% | 102% | 89.6% | 113% | 97.9% |
| O=C(OCC1CC2(Cl)C(Cl)=C(Cl)C1(Cl)C2(Cl)Cl)C1C(C(=O)OCC2CC3(Cl)C(Cl)=C(Cl)C2(Cl)C3(Cl)Cl)C2(Cl)C(Cl)=C(Cl)C1(Cl)C2(Cl)Cl (configuration not stated) | 105% | 97.5% | 106% | 107% | 96.9% | 101% | 102% | 101% |
| COc1ccc(Cn2cc3c(c2-c2ccccc2)CCc2cnoc2-3)cc1OC | 28.3% | 45.8% | -33.9% (active) | 25.2% | 11.4% | 22.8% | 37.4% | 29.2% |
| N#Cc1ccc(OCc2nc(N)nc(N)c2-c2ccc(Cl)c(Cl)c2)cc1 | 82.2% | 34.2% | 15.9% | 21.8% | 15.2% | 11.9% | 40.4% | 43.2% |
| COc1cccc2c1n([O-])c1cccc(OC)c1[n+]2=O | 50.2% | 71.5% | 91.5% | 68% | 36.9% | 48.5% | -4.2% (active) | 73.3% |
| COc1ccc(CN2C(=O)/C(=C\C(=O)c3ccc(OCCN4CCCC4)cc3)c3ccccc32)cc1 | 57.8% | 92.5% | 90.2% | 3.07% (active) | 32.4% | 18.5% | 101% | 85.4% |
| Cc1nnc(-c2cc3c(ccc4ccccc43)oc2=O)c2cn(-c3ccc(Cl)cc3)nc12 | 76.2% | 105% | 107% | 99.3% | 80.1% | 85.6% | 97.3% | 94.4% |
| OCC(O)C(O)CC1SCCS1 (configuration not stated) | 97.1% | 102% | 105% | 99.7% | 103% | 104% | 108% | 103% |
| N=C(N)N=Nc1ccc(NN=C(N)N)cc1 | 97.3% | 88.9% | 109% | 38.3% | 90.9% | 85.9% | 86.6% | 43.8% |
| CC(=O)CC(=O)OC/C=C(/C)CCC=C(C)C | 123% | 102% | 114% | 105% | 99.6% | 98.9% | 97.2% | 105% |
| CN(CCC#N)c1ccc(/C=C(\C#N)c2cccc(C(F)(F)F)c2)cc1 | 56.7% | 60.1% | 1.34% (active) | 40.4% | 34.2% | 57.6% | 78.5% | 38.5% |
| COC(=O)c1cc(=O)nc(N/N=C/c2ccccc2O)s1 | 73.1% | 94.7% | 100% | 106% | 5.18% (active) | 58.7% | 89.1% | 95.3% |
| Cc1c(O)c(N=Nc2ccc(C(=O)O)c(O)c2)c2ccccc2c1O | 112% | 89.3% | 106% | 84.8% | 101% | 98.1% | 118% | 98.3% |
| O=C(CCl)NC1c2ccccc2Oc2ccccc21 | 65.9% | 55.2% | 62.7% | 57.1% | 45.8% | 45.9% | 111% | 82.6% |
| O=C(O)CS(=O)c1ccc(Cl)cc1 (configuration not stated) | 101% | 99.8% | 102% | 106% | 101% | 97.6% | 97.1% | 103% |
| COc1cc2ncnc(-n3ncc4cc(NC(=O)Nc5ccc(Cl)c(Cl)c5)ccc43)c2cc1OC | -0.727% (active) | -26.9% (active) | -31.1% (active) | -32.4% (active) | -34.8% (active) | 23.9% | 15.4% | 0.483% (active) |
| COCC(=O)NNc1[nH]c(-c2ccc(OC)cc2)cc1C#N | 106% | 113% | 102% | 114% | 108% | 110% | 133% | 104% |
| O=C(/C=C/c1c[nH]c2ccccc12)c1cc2ccccc2o1 | 82.8% | 79.6% | 92.1% | 95.2% | 65.9% | 62% | 105% | 75.7% |
